Assay results reported in PubChem BioAssay (EPA / NIEHS).
Active and inactive are the calls of the source. The calls were made as follows: active = hit-call score of the fitted dose curve at least 0.9, where 1 is the maximum; inactive = score below 0.9.

read-out: Cyclin D2 (CCND2), CCND2 (gene 894); assay: LTEA_HepaRG_CCND2: Life Technologies and Expression Analysis (LTEA) Assay for Cyclin D2 (CCND2) using HepaRG (AID 2283449); details: mRNA level, 48 h; actives raise or lower the signal
In short: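 CCND2 transcript levels, quantified by qRT-PCR and normalised to three housekeeping genes, were fitted bidirectionally against 0.5% DMSO. HepaRG cultures were dosed 48 h in duplicate with an 8-point half-log series up to 100 uM.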

SMILES | outcome
CCN(CC)C(=O)c1cc(S(=O)(=O)Cc2ccccc2)c(N2CCC(c3ccccc3)CC2)cc1N(CC)CCN(C)C | inactive
COc1cc(C(=O)NC2CCN(C)CC2)ccc1Nc1ncc2c(n1)N(C1CCCC1)CC(F)(F)C(=O)N2C | inactive
NCc1cccc(C2CCN(C(=O)c3ccc(C#Cc4ccccc4F)o3)CC2)c1 | inactive
CCCCCc1ccc(N)cc1 | inactive
c1ccc2ccccc2c1 | inactive
O=C=NCCCCCCN=C=O | inactive
CCCCOC(=O)CC(CC(=O)OCCCC)(OC(C)=O)C(=O)OCCCC | inactive
CC1=CC(=O)/C(=C(/C)O)C(=O)O1 | inactive
CCO[Si](CCCNC(N)=O)(OCC)OCC | inactive
CN1C(=O)CC[C@H]1c1cccnc1 | inactive
CCCCCCCCCCCCO | inactive
c1ccc(C[n+]2cccc3ccccc32)cc1 | inactive
CC[C@H](NC(=O)c1cc(F)ccc1NS(=O)(=O)c1cccc2cccnc12)c1ccccc1 | inactive
CCOC(=O)O[C@H](C)OC(=O)c1ccc2c(c1)cc(C(=O)NC1CCN(C(C)C)CC1)n2Cc1cc(-c2ccc(Cl)s2)on1 | inactive
O=CCCCC=O | inactive
O=C(O)Cc1cc(I)c(Oc2ccc(O)c(I)c2)c(I)c1 | inactive
Cc1occc1C(=O)Nc1ccc(C(=O)N2CCC(F)(F)/C(=C\C(=O)N3CCC(N4CCCCC4)CC3)c3ccccc32)cc1 | inactive
CC(C)(O)c1ccc(CNC(=O)c2cccnc2Oc2ccc3nonc3c2)cc1 | inactive
CC[C@@H]1C[C@H](N(Cc2cc(C(F)(F)F)cc(C(F)(F)F)c2)C(C)=O)c2cc(C(F)(F)F)ccc2N1C(=O)OC(C)C | inactive
O=C(OCCCCCCOC(=O)c1ccccc1)c1ccccc1 | inactive
OCCO | inactive
CN(C)c1ccc(C(=C2C=CC(=[N+](C)C)C=C2)c2ccc(N(C)C)cc2)cc1 | inactive
O=C1O[C@H]([C@@H](O)CO)C(O)=C1O | inactive
CCCCCCCCCCCO | inactive
Cc1cccc2ccccc12 | inactive
COCC(C)OCC(C)OCC(C)O (stereo unspecified) | inactive
CN(C)C(=O)C1(N2CCCCC2)CCN(CC[C@@]2(c3ccc(Cl)c(Cl)c3)CN(C(=O)c3ccccc3)CCO2)CC1 | inactive
O=c1ccc2ccccc2o1 | inactive

read-out: Cyclin Dependent Kinase Inhibitor 1A (CDKN1A), CDKN1A (gene 1026); assay: LTEA_HepaRG_CDKN1A: Life Technologies and Expression Analysis (LTEA) Assay for Cyclin Dependent Kinase Inhibitor 1A (CDKN1A) using HepaRG (AID 2283450); details: mRNA level, 48 h; actives raise or lower the signal
In short: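 Cryopreserved HepaRG cells were plated and cultured 48 h, then switched to serum-free induction medium. Chemicals (eight half-log concentrations, top 100 uM, 0.5% DMSO) were applied for 48 h. Lysates underwent qRT-PCR for CDKN1A with housekeeping normalization.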

SMILES | outcome | AC50
CCN(CC)C(=O)c1cc(S(=O)(=O)Cc2ccccc2)c(N2CCC(c3ccccc3)CC2)cc1N(CC)CCN(C)C | inactive | –
O=C(O)c1ccccc1-n1cc(C(=O)O)c(=O)c2cc(Nc3c(F)cc(F)cc3Cl)c(Cl)cc21 | inactive | –
COc1cc(C(=O)NC2CCN(C)CC2)ccc1Nc1ncc2c(n1)N(C1CCCC1)CC(F)(F)C(=O)N2C | inactive | –
NCc1cccc(C2CCN(C(=O)c3ccc(C#Cc4ccccc4F)o3)CC2)c1 | inactive | –
CCCCCc1ccc(N)cc1 | inactive | –
c1ccc2ccccc2c1 | inactive | –
O=C=NCCCCCCN=C=O | inactive | –
CCCCOC(=O)CC(CC(=O)OCCCC)(OC(C)=O)C(=O)OCCCC | inactive | –
CC1=CC(=O)/C(=C(/C)O)C(=O)O1 | inactive | –
CCO[Si](CCCNC(N)=O)(OCC)OCC | inactive | –
CN1C(=O)CC[C@H]1c1cccnc1 | inactive | –
CCCCCCCCCCCCO | inactive | –
CCCC(=O)OCCC(C)C | inactive | –
c1ccc(C[n+]2cccc3ccccc32)cc1 | – | 50 µM (active)
CC1(C)NC(=O)N(c2ccc([N+](=O)[O-])c(C(F)(F)F)c2)C1=O | – | 80.8 µM (active)
CC[C@H](NC(=O)c1cc(F)ccc1NS(=O)(=O)c1cccc2cccnc12)c1ccccc1 | inactive | –
CCOC(=O)O[C@H](C)OC(=O)c1ccc2c(c1)cc(C(=O)NC1CCN(C(C)C)CC1)n2Cc1cc(-c2ccc(Cl)s2)on1 | inactive | –
O=CCCCC=O | inactive | –
O=c1[nH]sc2ccccc12 | inactive | –

SMILES | outcome | AC50
O=C(O)Cc1cc(I)c(Oc2ccc(O)c(I)c2)c(I)c1 | – | 82.7 µM (active)
Cc1occc1C(=O)Nc1ccc(C(=O)N2CCC(F)(F)/C(=C\C(=O)N3CCC(N4CCCCC4)CC3)c3ccccc32)cc1 | inactive | –
CC(C)(O)c1ccc(CNC(=O)c2cccnc2Oc2ccc3nonc3c2)cc1 | inactive | –
CC[C@@H]1C[C@H](N(Cc2cc(C(F)(F)F)cc(C(F)(F)F)c2)C(C)=O)c2cc(C(F)(F)F)ccc2N1C(=O)OC(C)C | inactive | –
Cc1ccc(C(C)C)cc1 | inactive | –
CC(O)CC(C)(C)O (stereo unspecified) | inactive | –
O=C(OCCCCCCOC(=O)c1ccccc1)c1ccccc1 | inactive | –
OCCO | inactive | –
COc1ccc2cc(S(=O)(=O)N[C@H](CC(=O)N[C@H](Cc3ccc(CN4[C@H](C)CCC[C@@H]4C)cc3)C(=O)N(C)C(C)C)c3ccc4c(c3)OCO4)ccc2c1 | inactive | –
CCN(Cc1cccnc1)C(=O)c1cccc(Cl)c1[C@]1(C)C(=O)N(Cc2ccc(OC)cc2OC)c2ccc(Cl)cc21 | – | 11.6 µM (active)
CN(C)c1ccc(C(=C2C=CC(=[N+](C)C)C=C2)c2ccc(N(C)C)cc2)cc1 | inactive | –
O=C1O[C@H]([C@@H](O)CO)C(O)=C1O | inactive | –
CCCCCCCCCCCO | inactive | –
Cc1cccc2ccccc12 | inactive | –
CC/C(=C(/CC)c1ccc(O)cc1)c1ccc(O)cc1 | inactive | –
Cc1cn([C@H]2C[C@H](N=[N+]=[N-])[C@@H](CO)O2)c(=O)[nH]c1=O | inactive | –
COCC(C)OCC(C)OCC(C)O (stereo unspecified) | inactive | –
CN(C)C(=O)C1(N2CCCCC2)CCN(CC[C@@]2(c3ccc(Cl)c(Cl)c3)CN(C(=O)c3ccccc3)CCO2)CC1 | – | 84.3 µM (active)
O=c1ccc2ccccc2o1 | inactive | –
